The values below come from ChEMBL document CHEMBL1201862, “PubChem BioAssay data set” (2004).

Screen size: about 400,000 compounds; about 2,100 (0.53%) were called active. Not shown: some 14% with an inconclusive outcome. The rule behind the calls is not given here. Many of the other results were omitted from the sample, so actives are more common in it than they were.

Sequence of Ataxin-2 (Homo sapiens) (Q99700 whole entry): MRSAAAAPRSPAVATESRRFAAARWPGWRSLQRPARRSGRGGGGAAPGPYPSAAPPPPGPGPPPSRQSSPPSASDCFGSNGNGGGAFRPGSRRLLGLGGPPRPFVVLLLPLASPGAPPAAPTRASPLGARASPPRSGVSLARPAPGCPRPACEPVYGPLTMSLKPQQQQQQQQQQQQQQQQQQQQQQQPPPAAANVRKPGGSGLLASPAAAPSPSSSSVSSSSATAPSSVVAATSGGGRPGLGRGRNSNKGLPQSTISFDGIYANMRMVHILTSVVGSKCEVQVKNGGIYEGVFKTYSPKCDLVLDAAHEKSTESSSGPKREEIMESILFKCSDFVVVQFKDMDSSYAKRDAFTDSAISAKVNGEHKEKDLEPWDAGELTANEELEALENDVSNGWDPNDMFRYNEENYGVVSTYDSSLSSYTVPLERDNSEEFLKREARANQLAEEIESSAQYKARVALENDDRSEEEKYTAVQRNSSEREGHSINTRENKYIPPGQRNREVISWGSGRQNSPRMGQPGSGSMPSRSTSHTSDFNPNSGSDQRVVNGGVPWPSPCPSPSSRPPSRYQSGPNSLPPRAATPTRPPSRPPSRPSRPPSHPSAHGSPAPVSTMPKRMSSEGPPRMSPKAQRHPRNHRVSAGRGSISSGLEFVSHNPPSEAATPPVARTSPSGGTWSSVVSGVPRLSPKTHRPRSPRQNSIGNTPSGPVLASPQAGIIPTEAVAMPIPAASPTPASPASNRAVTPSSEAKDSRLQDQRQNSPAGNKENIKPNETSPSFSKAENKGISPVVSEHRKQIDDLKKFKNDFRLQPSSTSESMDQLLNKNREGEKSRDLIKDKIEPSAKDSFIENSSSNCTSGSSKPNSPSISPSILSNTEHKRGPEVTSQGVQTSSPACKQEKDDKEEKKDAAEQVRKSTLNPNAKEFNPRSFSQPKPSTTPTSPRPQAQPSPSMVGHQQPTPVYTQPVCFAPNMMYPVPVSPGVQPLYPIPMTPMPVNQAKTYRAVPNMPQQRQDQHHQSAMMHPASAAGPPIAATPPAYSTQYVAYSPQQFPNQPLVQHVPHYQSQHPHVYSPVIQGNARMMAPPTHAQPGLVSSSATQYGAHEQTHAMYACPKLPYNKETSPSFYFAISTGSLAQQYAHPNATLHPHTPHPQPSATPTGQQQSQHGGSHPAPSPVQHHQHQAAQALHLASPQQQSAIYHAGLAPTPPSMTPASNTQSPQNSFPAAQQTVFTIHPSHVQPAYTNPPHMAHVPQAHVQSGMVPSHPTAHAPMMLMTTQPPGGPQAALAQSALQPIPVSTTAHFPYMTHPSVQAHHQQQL

This experiment has as its target Ataxin-2 (Homo sapiens) (UniProt Q99700). Nature of the experiment: qHTS for Inhibitors of ATXN expression. The class given is functional. In general terms: In qHTS, concentration-response curves come from the screen itself.
As for `CCc1cc(=O)oc2c(C)c(O[C@@H]3O[C@H](CO)[C@@H](O)[C@H](O)[C@H]3O)ccc12`, the Potency result was “inactive”.

Take `COc1ccc(CC(N)c2csc(NC(=O)Nc3ccccc3C(C)(C)C)n2)cc1` (configuration not stated): the Potency is 39.8 µM (active).

Regarding `COc1ccc(C(=O)COC(=O)c2cncc(Br)c2)cc1`, the Potency entry was “inactive”. For the compound `S=C(Nc1ccccc1Cl)N1CCCC(c2ccccc2)=N1`, the Potency entry was “inactive”. The same measure for `COc1ccc(C#Cc2c(C=O)n(C)c3ccccc23)cc1`: “inactive”; for `CCCNC(=O)/C=C/C(=O)O`: “inactive”; for `COC(=O)c1sc2ccccc2c1NC(=O)c1ccc(S(=O)(=O)N2CCCC(C)C2)cc1` (configuration not stated): “inactive”.

Take `Cc1sc(-c2ccccn2)nc1OC(=O)c1ccc(F)cc1F`: the Potency result was “inactive”.

With `CCCNC(=O)c1ccc2c(O)c(O)c(-c3ccsc3)nc2c1`, the Potency entry is “inactive”. The same measure for `CCc1ccccc1N1CC(c2nnc(NC(=O)c3ccco3)s2)CC1=O` (configuration not stated): “inactive”; for `COC(=O)C1=CN(CC2CCCO2)C=C(C(=O)OC)C1c1cccc(O)c1` (configuration not stated): “inactive”. The same measure for `C/N=c1\scc(-c2ccc(OC)cc2)n1/N=C(\C)c1cccnc1`: “inactive”; for `COc1ccc(N2CCN(CC(=O)NC(=O)NC(C)(C)C)CC2)cc1`: “inactive”; for `COC(=O)c1ccc(NC(=O)c2c(NCc3ccc(OC)c(OC)c3)sc3c2CCCC3)cc1`: 17.8 µM (active). The same measure for `N=c1oc2cc(O)ccc2cc1C(=O)Nc1ccc(F)cc1`: “inactive”; for `Cc1cc(NCCO)c2cc(O)ccc2n1`: “inactive”. For the compound `CCOc1ccccc1N(CC(=O)Nc1ccccc1Br)S(=O)(=O)c1ccccc1`, the Potency result was “inactive”. The same measure for `NC(=S)N/N=C/c1c[nH]c2ccc(OCc3ccccc3)cc12`: 12.6 µM (active); for `C[C@H]1CN([C@@H](C)CO)C(=O)Cc2cc(NC(=O)CCC(F)(F)F)ccc2O[C@H]1CN(C)Cc1ccc(-c2ccccc2)cc1`: 35.5 µM (active); for `Cc1c2ccccc2nc2c(F)c(NC(C)C)c(F)c(F)c12`: “inactive”. The same measure for `OC1=C2C(=Nc3ccccc3SC2c2ccc(C(F)(F)F)cc2)c2ccccc21` (configuration not stated): 31.6 µM (active); for `CC1CCN(c2ccc3c(c2)S(=O)(=O)c2cc(C(=O)O)ccc2C3=O)CC1`: “inactive”. In the case of `CCCn1c(/C=N/Nc2nc3ccccc3[nH]2)nc2ccccc21`, the Potency was 35.5 µM (active).

For the compound `O=C(O)c1ccccc1-c1ccc(/C=C/c2cc(C(F)(F)F)nc(O)n2)o1`, the Potency result was “inactive”. As for `Cc1c(CC(=O)N2CCN(C(=O)C3COc4ccccc4O3)CC2)c(=O)oc2c(C)c(O)ccc12` (configuration not stated), the entry is “inactive”; as for `COc1cc2ccc(=O)oc2c(O)c1O`, “inactive”; as for `CCCCCCN1C[C@@H](n2cc(-c3ccc(F)cc3)nn2)[C@H](O)C[C@@H]1c1ccc(OC)cc1`, 35.5 µM (active). As for `COCCNC(=O)c1cc2nc3c(c(C(F)(F)F)n2n1)CCc1ccccc1-3`, the entry is “inactive”; as for `CC(=O)Oc1c(-c2ccco2)oc2ccccc2c1=O`, “inactive”; as for `C/C(=N\NC(=O)C1(C)CC1(Br)Br)c1cccc(NC(=O)c2ccc(C)o2)c1` (configuration not stated), 35.5 µM (active). As for `Nc1nnc(-c2cc3ccccc3oc2=O)s1`, the entry is “inactive”; as for `CCOc1ccc(NC(=O)COc2ccc(C(=O)NCCc3ccccc3)cc2)cc1`, “inactive”; as for `NC(=O)CC(NC(=O)Cc1cccc2ccccc12)c1ccc(NCCOc2ccccc2)c([N+](=O)[O-])c1` (configuration not stated), 17.8 µM (active).

For the compound `Cc1cc2[nH]c3c(c[n+](C)c4ccccc34)c2cc1C`, the Potency is 31.6 µM (active). As for `CN(C)S(=O)(=O)c1ccc2oc(SCC(=O)c3c(N)n(C4CC4)c(=O)[nH]c3=O)nc2c1`, the Potency entry is “inactive”. Regarding `CC(C)Cn1c([N+](=O)[O-])nc2c1c(=O)[nH]c(=O)n2C`, the Potency was 29.9 µM (active). As for `COc1cccc(N2[C@@H](CC(C)=O)c3ccc(/C=C/C(C)=O)cc3S2(=O)=O)c1`, the figure is 35.5 µM (active); as for `CCCOc1ccc(CN(CCC#N)C(=S)NC(=O)c2ccccc2)cc1`, 39.8 µM (active); as for `Cn1c(O)nnc1-c1cccc(Br)c1`, “inactive”. As for `CCN1CCc2c(sc(NC(=O)c3ccc(S(=O)(=O)N4CCCC(C)C4)cc3)c2C(=O)OC)C1` (configuration not stated), the entry is “inactive”; as for `O=C(NOC(=O)c1c(F)cccc1Cl)c1ccc(Cl)c(Cl)c1`, “inactive”; as for `COc1cccc(-n2c(C)cc(/C=C3/C(=N)N4C(=NC3=O)SN=C4S(C)(=O)=O)c2C)c1`, “inactive”. The same measure for `O=C1NC(=O)/C(=C\c2ccc(OCc3cccc([N+](=O)[O-])c3)cc2)N1`: “inactive”; for `Cc1c(O)c(CN2CCCCC2)cc2c3c(c(=O)oc12)CCC3`: “inactive”; for `c1cn2c(NC3CCCCC3)c(-c3ccc(SC4CCCCC4)cc3)nc2cn1`: “inactive”. Turning to `CCC[C@@H](CNC)NC[C@H](Cc1ccccc1)NCCCCc1ccccc1`, the Potency was 39.8 µM (active). As for `CCCCc1c(-c2ccccc2)ncn1CCc1ccccc1OC`, the figure is 35.5 µM (active); as for `CN(C1CCCCC1)S(=O)(=O)c1ccc(SCC(=O)C(C)(C)C)nc1`, “inactive”. The same measure for `O/C(=C\c1nc2ccccc2nc1O)c1cccs1`: “inactive”. The same measure for `COc1ccc(C(=O)Nc2ccc(S(=O)(=O)Nc3nccc(C)n3)cc2)cc1[N+](=O)[O-]`: “inactive”. For `COc1ccc(OC(F)(F)F)cc1CC1(C)C(=O)Nc2ccc(-c3ccsc3)cc21` (configuration not stated), the Potency is 39.8 µM (active). `O=C(Cn1sc2ccccc2c1=O)Nc1ccc(F)cc1`: the Potency is 31.6 µM (active).

With `CC(C)c1ccc2c(c1)CCC1C(C)(CN)CCCC21C` (configuration not stated), the Potency is 39.8 µM (active). On to `CCOCCCn1c(=N)c(C(=O)NCC2CCCO2)cc2c(=O)n3cc(C)ccc3nc21` (configuration not stated), for which the Potency entry is “inactive”. On to `COc1ccc(-c2cc3nc(C)c(CCC(=O)NCc4ccc(F)cc4)c(C)n3n2)c(OC)c1`, for which the Potency entry is “inactive”. As for `CC1CN(CCOCCSc2ccc(Cl)cc2)CC(C)O1` (configuration not stated), the entry is “inactive”. On to `CCOC(=O)c1c(C)[nH]c(C(=O)N(C)CC(=O)Nc2ccc(OCC)c(OCC)c2)c1C`, for which the Potency entry was “inactive”. As for `CC1=CN2C(=N)/C(=C/c3ccc([N+](=O)[O-])o3)C(=O)N=C2S1`, the figure is 28.2 µM (active). The same measure for `COc1ccc(/C(C)=N/Nc2nc3ccccc3n3cnnc23)cc1OC`: “inactive”. The same measure for `CN(C(=S)NC(=O)C12CC3CC(CC(C3)C1)C2)c1ccc(O)cc1`: “inactive”; for `CN(CCc1ccccc1)C(C(=O)Nc1ccc2c(c1)OCCO2)c1ccnc2ccccc12` (configuration not stated): 35.5 µM (active); for `C=CCc1cc(Cl)ccc1OCCCNC(C)C`: “inactive”.

Turning to `CC(NC(=O)OC(C)(C)C)C(=O)NC(CCC(=O)OCc1ccccc1)C(N)=O` (configuration not stated), the Potency result was “inactive”. The same measure for `O=C(NC1CCCC1)C(c1ccc(Cl)cc1)N(Cc1ccc(F)cc1)C(=O)CCl` (configuration not stated): 39.8 µM (active). Turning to `CC(C)(C)OC(=O)NCc1ccc(CNC(=O)c2[nH]cnc2C(=O)NC2CCN(C(=O)OC(C)(C)C)CC2)cc1`, the Potency is 20 µM (active). As for `CCn1c(=N)c(C(=O)NCC2CCCO2)cc2c(=O)n3cc(C)ccc3nc21` (configuration not stated), the Potency entry was “inactive”. As for `CC(C)C[C@@H](COCc1ccc(Cl)cc1)N1CCN(C(=O)c2ccc(C(F)(F)F)cc2)CCC1=O`, the figure is 31.6 µM (active); as for `Cc1ccc2nc(-c3ccc(NS(=O)(=O)c4c(C)n(C)c(=O)n(C)c4=O)cc3)sc2c1`, “inactive”; as for `CCCCC1CCC(C(=O)OC(C)C(=O)Nc2ccc(NC(C)=O)cc2)CC1` (configuration not stated), “inactive”. The same measure for `N=C(NOC(=O)c1ccc2ccccc2c1)c1ccccc1Cl`: 39.8 µM (active). As for `COc1cccc(C(=O)/C=C/c2ccc(OCC#N)c(OC)c2)c1`, the figure is 31.6 µM (active); as for `Cc1ccc2c(Cl)cc(Cl)c(OCC(=O)O)c2n1`, “inactive”; as for `CS(=O)(=O)c1sc2nc(-c3ccccc3)cc(-c3ccccc3)c2c1N`, “inactive”. Consider `CC(C)=CC(=O)Nc1cccc(S(=O)(=O)NC2=NCCCCC2)c1`, for which the Potency entry is “inactive”. As for `CCOc1ccc2nc(NCCNC(=O)c3cc(OC)c(OC)c(OC)c3)c(C#N)cc2c1`, the entry is “inactive”; as for `Cc1ccc2nc(N3CCN(C)CC3)c(C=O)c(=O)n2c1`, “inactive”. The same measure for `Cn1cc(/C=N/NC(=O)c2cc3cc(Br)ccc3o2)c2ccccc21`: “inactive”; for `COc1cc(OC)nc(C(NC(=O)C2CCN(Cc3c[nH]c4ccccc34)CC2)c2ccc(Cl)cc2)n1` (configuration not stated): 35.5 µM (active); for `Oc1c(Br)cc(/C=N/Nc2ccc(Cl)nn2)cc1Br`: “inactive”. Regarding `CCN(CC)c1nc2ccccc2nc1C(C#N)C(=O)NCCc1ccccc1` (configuration not stated), the Potency entry was “inactive”. The same measure for `COc1ccc2oc(=O)c(C(=O)N3CCN(C(=O)c4ccco4)CC3)cc2c1`: “inactive”; for `COc1ccc(/C=c2\s/c(=C/C(=O)c3ccc(C)cc3)[nH]c2=O)cc1OC`: “inactive”; for `COc1cc(/C=C/c2nc(O)c3ccccc3n2)cc(Cl)c1O`: “inactive”. For `O=C1NC(=S)S/C1=C/c1ccc(N2CCOCC2)o1`, the Potency was 10 µM (active). The same measure for `CCOc1ccc(-n2c(C)cc(/C=N/NC(=O)C(N)=O)c2C)cc1`: “inactive”; for `COc1cccc(C(=O)NCCn2ccc3ccccc32)c1`: “inactive”; for `CC(O)CNCCCCOc1ccc(OCc2ccccc2)cc1` (configuration not stated): “inactive”.

As to `CCOC(=O)Cn1cc(/C=N/NC(=O)c2cc3ccccc3o2)c2ccccc21`, the Potency entry is “inactive”. The same measure for `COC(=O)C=C1CCC2C3CCC4=CC(=O)C(Br)CC4(C)C3C(=O)CC12C` (configuration not stated): 31.6 µM (active); for `CC(C)(C)c1ccc(OCCCC(=O)Nc2cccc(S(=O)(=O)N3CCOCC3)c2)cc1`: 28.2 µM (active); for `Brc1ccc2ncc(Br)cc2c1`: “inactive”.

For `O=C1C=CC2(O[C@H](c3ccccc3)[C@@H](c3ccccc3)O2)[C@H](Sc2ccccc2O)C1`, the Potency was 2 µM (active). For `COc1ccc(C2=CSC3=NCCN23)cc1Br`, the Potency result is “inactive”. The same measure for `O=C(CN1CCN(c2ccccc2)CC1)Nc1scc2c1c(=O)oc1ccccc12`: “inactive”; for `COC(=O)c1ccc(-c2sc3nc(N4CCOCC4)c4c(c3c2N)CC(C)(C)OC4)o1`: “inactive”. The same measure for `COC(=O)c1sc2nc3c(cc2c1N)CCCC3`: “inactive”; for `COc1ccccc1N/C=C/c1onc(C)c1[N+](=O)[O-]`: “inactive”; for `O=C1C=CC(=O)N1c1ccc(N2CCCCC2)cc1`: 39.8 µM (active). As for `N#Cc1cnn2c(-c3cccc([N+](=O)[O-])c3)ccnc12`, the entry is “inactive”. `Fc1ccc(-c2nnc3ccc(N4CCc5ccccc5C4)nn23)cc1`: the Potency is 35.5 µM (active). For `Cc1cccn2c(=O)c3cc(C(=O)NCC4CCCO4)c(=N)n(C4CCCCC4)c3nc12` (configuration not stated), the Potency result was “inactive”.

Consider `COc1cc(/C=C(/C#N)c2nc3ccccc3[nH]2)ccc1OCC(=O)Nc1ccccc1C`, for which the Potency entry was “inactive”.
